The target in experiment [1] is High affinity nerve growth factor receptor (Homo sapiens) (UniProt P04629). The note with it: at 1 µM.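 Further: each value is the mean percent inhibition of TRKA.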
Experiment [2] concerns the target BDNF/NT-3 growth factors receptor (Homo sapiens) (UniProt Q16620). The note with it: at 0.1 µM.
The target is the same in experiment [3]. The note with it: at 1 µM.
The target of experiment [4] is NT-3 growth factor receptor (Homo sapiens) (UniProt Q16288). To be noted: at 0.1 µM.
Experiment [5] shares this target. To be noted: at 1 µM.
In experiment [6] the target is T1, Tyrosine-protein kinase TXK (Homo sapiens) (UniProt P42681).
T1 sequence (whole entry): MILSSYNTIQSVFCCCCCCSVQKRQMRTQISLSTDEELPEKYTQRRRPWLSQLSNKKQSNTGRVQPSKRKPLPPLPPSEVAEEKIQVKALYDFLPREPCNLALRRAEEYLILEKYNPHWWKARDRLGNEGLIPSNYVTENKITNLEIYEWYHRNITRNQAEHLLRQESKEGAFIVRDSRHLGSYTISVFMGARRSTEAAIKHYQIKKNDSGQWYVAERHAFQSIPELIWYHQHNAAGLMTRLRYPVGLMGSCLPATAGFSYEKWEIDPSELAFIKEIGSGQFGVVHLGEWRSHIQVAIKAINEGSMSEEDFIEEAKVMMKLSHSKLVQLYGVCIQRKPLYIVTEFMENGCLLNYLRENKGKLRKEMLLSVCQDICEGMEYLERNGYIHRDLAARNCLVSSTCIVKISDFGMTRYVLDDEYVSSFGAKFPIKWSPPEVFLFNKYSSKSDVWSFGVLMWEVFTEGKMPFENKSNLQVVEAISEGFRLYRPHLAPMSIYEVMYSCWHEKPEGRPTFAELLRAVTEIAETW
To be noted: at 0.1 µM.

For experiment [7], the target named is T1, Tyrosine-protein kinase TXK (Homo sapiens). To be noted: at 1 µM.
Experiment [8] addresses Non-receptor tyrosine-protein kinase TYK2 (Homo sapiens) (UniProt P29597). To be noted: at 0.1 µM.
Experiment [9] deals with T2, Dual specificity protein kinase TTK (Homo sapiens) (UniProt P33981).
T2 sequence (whole entry): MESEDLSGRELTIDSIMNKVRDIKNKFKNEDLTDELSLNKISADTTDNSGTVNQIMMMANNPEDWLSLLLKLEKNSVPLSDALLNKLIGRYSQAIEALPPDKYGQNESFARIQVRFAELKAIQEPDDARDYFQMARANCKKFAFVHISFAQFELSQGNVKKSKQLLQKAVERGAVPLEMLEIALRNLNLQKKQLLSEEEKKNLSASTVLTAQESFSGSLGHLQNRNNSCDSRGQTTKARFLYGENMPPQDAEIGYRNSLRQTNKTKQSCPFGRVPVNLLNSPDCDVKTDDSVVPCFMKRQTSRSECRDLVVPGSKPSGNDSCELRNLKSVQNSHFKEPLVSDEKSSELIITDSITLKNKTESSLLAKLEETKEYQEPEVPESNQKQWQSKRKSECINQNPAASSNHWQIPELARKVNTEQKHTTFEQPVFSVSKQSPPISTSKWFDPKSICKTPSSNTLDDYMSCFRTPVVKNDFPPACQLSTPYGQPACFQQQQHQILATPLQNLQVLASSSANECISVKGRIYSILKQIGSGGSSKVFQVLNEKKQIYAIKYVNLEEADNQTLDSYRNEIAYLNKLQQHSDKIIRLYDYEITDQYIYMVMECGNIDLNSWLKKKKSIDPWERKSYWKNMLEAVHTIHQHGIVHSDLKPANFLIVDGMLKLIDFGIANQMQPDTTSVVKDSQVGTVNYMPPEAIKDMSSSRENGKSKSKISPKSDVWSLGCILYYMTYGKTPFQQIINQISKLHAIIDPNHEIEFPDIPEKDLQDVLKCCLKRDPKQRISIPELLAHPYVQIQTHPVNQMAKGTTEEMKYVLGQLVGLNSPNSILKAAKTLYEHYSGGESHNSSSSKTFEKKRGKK
The note with it: at 1 µM.

For experiment [10], the target named is T3, Aurora kinase A (Homo sapiens) (UniProt O14965).
T3 sequence (whole entry): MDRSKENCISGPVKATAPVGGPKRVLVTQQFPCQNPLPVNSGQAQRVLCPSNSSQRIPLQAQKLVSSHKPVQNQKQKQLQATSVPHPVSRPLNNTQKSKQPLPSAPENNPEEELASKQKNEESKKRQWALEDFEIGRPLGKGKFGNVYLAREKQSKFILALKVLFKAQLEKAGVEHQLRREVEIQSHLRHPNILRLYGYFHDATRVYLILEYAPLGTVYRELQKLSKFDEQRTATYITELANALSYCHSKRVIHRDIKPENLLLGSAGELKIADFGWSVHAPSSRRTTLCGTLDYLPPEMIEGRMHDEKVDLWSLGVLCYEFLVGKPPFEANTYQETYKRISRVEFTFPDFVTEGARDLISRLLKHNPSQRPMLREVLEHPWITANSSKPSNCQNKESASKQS
The note with it: at 0.1 µM.

For experiment [11], the target named is T3, Aurora kinase A (Homo sapiens). To be noted: at 1 µM.
Experiment [12] concerns the target Aurora kinase B (Homo sapiens) (UniProt Q96GD4). The note with it: at 0.1 µM.
The target is the same in experiment [13]. The note with it: at 1 µM.
Experiment [14] concerns the target T4, Aurora kinase C (Homo sapiens) (UniProt Q9UQB9).
T4 sequence (whole entry): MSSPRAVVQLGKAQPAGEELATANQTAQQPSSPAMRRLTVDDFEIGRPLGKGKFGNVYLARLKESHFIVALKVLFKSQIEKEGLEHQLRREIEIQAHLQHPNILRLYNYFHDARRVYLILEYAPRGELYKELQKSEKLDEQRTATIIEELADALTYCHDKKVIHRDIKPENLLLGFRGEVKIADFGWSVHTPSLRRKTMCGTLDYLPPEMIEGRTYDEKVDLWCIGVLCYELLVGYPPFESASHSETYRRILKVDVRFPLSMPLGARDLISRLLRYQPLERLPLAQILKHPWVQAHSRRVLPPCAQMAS
The note with it: at 0.1 µM.

The target of experiment [15] is T4, Aurora kinase C (Homo sapiens). To be noted: at 1 µM.
The target in experiment [16] is Serine/threonine-protein kinase 10 (Homo sapiens) (UniProt O94804). The note with it: at 0.1 µM.
Experiment [17] shares this target. To be noted: at 1 µM.
For experiment [18], the target named is T5, Mitogen-activated protein kinase kinase kinase kinase 2 (Homo sapiens) (UniProt Q12851).
T5 sequence (whole entry): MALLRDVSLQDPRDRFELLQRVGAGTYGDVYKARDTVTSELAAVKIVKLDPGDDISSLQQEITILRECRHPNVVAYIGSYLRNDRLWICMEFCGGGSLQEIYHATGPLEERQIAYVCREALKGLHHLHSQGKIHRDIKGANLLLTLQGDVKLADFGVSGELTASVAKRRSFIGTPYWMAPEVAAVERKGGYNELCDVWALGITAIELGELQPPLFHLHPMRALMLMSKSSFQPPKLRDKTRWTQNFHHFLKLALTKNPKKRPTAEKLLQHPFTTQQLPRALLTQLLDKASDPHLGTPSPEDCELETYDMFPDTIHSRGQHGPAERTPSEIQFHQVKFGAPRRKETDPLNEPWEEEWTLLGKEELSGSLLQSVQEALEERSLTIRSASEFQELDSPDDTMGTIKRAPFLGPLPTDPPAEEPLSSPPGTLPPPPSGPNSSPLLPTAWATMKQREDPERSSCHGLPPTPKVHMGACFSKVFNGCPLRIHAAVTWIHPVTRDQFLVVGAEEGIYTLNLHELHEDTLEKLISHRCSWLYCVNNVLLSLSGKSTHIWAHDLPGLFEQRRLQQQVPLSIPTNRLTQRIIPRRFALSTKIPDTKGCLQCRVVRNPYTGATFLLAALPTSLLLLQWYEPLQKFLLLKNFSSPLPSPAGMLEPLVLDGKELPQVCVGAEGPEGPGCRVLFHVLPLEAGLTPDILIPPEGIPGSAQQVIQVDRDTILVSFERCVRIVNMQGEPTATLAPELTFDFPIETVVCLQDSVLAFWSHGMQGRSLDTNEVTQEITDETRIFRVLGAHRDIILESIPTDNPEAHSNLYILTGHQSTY
The note with it: at 0.1 µM.

The target in experiment [19] is T5, Mitogen-activated protein kinase kinase kinase kinase 2 (Homo sapiens). To be noted: at 1 µM.
Experiment [20] addresses Mitogen-activated protein kinase kinase kinase kinase 4 (Homo sapiens) (UniProt O95819). To be noted: at 0.1 µM.

As usually defined, the inhibition is the drop in the measured response relative to a control, in per cent.

Sequence of BDNF/NT-3 growth factors receptor (Homo sapiens) (Q16620 32-822 limits assumed): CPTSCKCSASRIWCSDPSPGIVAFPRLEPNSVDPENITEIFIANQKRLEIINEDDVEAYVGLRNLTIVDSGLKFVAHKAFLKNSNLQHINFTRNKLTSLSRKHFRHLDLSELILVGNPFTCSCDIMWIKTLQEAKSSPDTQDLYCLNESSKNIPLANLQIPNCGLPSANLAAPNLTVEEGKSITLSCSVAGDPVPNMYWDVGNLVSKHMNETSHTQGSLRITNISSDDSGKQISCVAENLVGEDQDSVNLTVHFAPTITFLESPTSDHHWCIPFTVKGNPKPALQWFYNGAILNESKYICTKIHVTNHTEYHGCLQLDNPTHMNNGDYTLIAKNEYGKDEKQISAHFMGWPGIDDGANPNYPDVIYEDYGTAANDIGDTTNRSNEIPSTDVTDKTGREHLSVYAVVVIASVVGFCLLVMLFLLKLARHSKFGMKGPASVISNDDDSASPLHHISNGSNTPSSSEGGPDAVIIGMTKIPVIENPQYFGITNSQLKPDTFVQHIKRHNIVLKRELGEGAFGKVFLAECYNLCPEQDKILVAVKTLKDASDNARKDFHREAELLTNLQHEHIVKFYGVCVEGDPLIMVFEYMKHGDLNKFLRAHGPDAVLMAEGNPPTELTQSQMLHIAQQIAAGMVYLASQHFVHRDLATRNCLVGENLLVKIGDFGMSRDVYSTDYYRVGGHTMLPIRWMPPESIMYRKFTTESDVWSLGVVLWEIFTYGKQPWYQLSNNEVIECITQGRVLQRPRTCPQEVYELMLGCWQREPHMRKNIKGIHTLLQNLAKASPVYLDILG
Sequence of High affinity nerve growth factor receptor (Homo sapiens) (P04629 33-796 limits assumed): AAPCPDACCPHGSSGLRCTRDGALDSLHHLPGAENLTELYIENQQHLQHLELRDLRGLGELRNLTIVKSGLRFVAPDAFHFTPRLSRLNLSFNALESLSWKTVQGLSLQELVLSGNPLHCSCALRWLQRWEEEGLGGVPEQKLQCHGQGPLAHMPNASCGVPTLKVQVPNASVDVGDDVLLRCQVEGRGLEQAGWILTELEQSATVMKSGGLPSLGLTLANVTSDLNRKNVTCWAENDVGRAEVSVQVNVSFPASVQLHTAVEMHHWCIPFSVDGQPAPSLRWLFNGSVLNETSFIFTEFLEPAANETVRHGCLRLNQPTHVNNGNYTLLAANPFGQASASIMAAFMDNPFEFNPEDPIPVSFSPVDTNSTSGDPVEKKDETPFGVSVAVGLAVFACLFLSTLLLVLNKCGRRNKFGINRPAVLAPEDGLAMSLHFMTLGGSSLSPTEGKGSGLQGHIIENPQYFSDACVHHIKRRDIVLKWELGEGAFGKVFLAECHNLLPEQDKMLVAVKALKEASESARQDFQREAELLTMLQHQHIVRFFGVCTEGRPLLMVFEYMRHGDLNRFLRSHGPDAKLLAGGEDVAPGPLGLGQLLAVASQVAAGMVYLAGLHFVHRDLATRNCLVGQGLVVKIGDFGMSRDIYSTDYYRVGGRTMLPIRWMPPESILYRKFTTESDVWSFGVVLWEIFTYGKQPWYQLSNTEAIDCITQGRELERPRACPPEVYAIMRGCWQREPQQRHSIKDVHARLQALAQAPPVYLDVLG
Sequence of Mitogen-activated protein kinase kinase kinase kinase 4 (Homo sapiens) (O95819 2-1239 limits assumed): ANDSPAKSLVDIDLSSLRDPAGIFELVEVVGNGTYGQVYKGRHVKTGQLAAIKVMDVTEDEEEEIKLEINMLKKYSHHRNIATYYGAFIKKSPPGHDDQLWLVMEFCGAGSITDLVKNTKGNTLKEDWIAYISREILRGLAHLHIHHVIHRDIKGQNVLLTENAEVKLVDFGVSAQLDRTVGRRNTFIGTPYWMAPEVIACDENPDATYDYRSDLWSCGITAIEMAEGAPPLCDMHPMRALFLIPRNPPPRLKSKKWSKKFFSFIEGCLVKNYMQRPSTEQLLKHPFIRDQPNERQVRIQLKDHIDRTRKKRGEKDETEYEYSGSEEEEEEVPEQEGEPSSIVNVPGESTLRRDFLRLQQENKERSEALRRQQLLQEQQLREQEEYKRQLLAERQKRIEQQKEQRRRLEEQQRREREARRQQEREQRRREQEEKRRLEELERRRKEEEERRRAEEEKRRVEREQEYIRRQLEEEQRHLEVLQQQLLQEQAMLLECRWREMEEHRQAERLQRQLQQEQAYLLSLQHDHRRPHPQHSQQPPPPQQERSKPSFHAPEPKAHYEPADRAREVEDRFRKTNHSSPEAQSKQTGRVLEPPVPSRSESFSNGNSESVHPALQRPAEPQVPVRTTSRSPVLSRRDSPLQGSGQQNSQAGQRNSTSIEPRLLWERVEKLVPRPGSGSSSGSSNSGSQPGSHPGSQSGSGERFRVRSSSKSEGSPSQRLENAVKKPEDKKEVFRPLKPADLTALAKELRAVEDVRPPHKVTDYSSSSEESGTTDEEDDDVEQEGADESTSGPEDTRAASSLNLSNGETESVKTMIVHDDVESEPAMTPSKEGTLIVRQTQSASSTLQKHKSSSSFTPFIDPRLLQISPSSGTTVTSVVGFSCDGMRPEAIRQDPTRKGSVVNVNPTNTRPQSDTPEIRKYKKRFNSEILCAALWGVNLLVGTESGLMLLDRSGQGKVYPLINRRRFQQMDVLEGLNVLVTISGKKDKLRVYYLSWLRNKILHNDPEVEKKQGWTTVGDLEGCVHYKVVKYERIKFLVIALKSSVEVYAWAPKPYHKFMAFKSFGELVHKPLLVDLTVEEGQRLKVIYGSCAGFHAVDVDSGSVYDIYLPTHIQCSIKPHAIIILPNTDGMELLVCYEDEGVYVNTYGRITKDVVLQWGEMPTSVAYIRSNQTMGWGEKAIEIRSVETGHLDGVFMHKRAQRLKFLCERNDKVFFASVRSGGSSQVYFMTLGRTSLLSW
Sequence of NT-3 growth factor receptor (Homo sapiens) (Q16288 32-839 limits assumed): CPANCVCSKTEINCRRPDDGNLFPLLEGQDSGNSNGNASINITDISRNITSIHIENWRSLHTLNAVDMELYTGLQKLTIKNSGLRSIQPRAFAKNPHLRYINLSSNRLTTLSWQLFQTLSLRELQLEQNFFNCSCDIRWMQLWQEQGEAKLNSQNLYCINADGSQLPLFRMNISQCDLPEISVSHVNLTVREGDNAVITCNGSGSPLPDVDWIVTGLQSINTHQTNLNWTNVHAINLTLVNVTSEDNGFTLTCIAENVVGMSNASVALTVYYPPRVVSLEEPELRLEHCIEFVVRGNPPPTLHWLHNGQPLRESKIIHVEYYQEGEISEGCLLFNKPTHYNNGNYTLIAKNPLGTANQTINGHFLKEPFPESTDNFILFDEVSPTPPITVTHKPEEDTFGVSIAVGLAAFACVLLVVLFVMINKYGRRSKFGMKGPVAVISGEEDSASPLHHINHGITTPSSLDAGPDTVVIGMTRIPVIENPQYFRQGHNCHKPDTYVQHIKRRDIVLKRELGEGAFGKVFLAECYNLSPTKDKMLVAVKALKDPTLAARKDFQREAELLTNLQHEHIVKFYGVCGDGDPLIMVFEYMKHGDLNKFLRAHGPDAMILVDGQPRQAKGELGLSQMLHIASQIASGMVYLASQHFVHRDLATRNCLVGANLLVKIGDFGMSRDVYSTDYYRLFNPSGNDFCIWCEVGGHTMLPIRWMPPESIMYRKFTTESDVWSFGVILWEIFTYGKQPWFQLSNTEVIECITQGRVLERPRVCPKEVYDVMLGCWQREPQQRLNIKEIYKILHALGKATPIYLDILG
Sequence of Aurora kinase B (Homo sapiens) (Q96GD4 whole entry): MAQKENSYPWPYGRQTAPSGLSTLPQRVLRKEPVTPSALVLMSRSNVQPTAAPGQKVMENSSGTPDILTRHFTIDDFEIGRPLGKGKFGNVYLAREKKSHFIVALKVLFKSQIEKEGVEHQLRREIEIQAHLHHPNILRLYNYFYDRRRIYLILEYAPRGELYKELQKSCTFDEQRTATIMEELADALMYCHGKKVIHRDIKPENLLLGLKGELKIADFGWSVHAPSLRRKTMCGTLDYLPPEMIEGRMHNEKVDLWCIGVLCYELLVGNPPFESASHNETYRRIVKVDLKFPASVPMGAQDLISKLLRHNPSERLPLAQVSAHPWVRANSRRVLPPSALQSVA
Sequence of Serine/threonine-protein kinase 10 (Homo sapiens) (O94804 whole entry, looked up): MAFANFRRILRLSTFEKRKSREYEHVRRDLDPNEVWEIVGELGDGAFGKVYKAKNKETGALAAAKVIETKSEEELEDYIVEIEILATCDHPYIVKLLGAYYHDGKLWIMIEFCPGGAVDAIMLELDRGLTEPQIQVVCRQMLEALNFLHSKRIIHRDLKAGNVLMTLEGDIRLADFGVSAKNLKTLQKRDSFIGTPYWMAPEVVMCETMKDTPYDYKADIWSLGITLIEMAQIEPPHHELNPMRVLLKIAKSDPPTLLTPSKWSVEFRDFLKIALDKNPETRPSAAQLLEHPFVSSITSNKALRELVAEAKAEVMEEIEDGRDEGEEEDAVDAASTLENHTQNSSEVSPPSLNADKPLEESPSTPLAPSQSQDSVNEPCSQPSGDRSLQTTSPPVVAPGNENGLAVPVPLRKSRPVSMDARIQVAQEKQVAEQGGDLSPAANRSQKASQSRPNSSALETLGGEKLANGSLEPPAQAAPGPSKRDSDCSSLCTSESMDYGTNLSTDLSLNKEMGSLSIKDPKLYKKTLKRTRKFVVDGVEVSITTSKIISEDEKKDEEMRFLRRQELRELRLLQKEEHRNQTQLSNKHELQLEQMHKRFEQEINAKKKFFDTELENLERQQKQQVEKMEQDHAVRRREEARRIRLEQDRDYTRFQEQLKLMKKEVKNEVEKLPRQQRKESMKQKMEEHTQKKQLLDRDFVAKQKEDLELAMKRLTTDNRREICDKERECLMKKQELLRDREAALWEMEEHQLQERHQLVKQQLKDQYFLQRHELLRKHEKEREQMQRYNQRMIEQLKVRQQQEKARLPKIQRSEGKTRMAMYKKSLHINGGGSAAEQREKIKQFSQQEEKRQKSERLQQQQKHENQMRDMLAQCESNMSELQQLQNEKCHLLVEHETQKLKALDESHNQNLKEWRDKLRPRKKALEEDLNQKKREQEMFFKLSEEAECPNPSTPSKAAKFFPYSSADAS

In the case of `COC(=O)c1cncc(/C=C/c2c(C)cc(O)cc2C)c1`, the inhibition came to 0.47% in [1]; 2.4% in experiment [2]; 4.35% in experiment [3]; 2% in [4]; 6.12% in experiment [5]; 4.44% in [6]. Moreover, the inhibition in experiment [7] was 22.5%; in experiment [8], -4.1%; in experiment [9], 1.18%; in [10] it was 2.33%; in experiment [11] it was 8.18%; in experiment [12], 2.38%. Besides, the inhibition was 9.6% in [13]; 2.3% in experiment [14]; -1.31% in experiment [15]; 5.36% in [16]; 26.2% in experiment [17]; 0.34% in experiment [18]. Further, the inhibition was 4.75% in [19] and 3.73% in experiment [20].
Regarding `OCc1ccc(-c2nc(-c3ccccn3)c(-c3ccc4c(c3)OCO4)[nH]2)cc1`, the inhibition in experiment [1] was determined as 3.45%; in experiment [2], 3.16%; in [3] it was 1%; in experiment [4] it was 4.37%; in experiment [5] it was 3%; in [6], 6.42%. Moreover, the inhibition in [7] is 12.5%; in [8] it was -1.9%; in [9] it was 9.01%; in experiment [10] it was 4.4%; in experiment [11], 11%; in experiment [12], 6.24%. The inhibition in experiment [13] came to 11.7%; in experiment [14], 3.67%; in experiment [15], 12.5%; in experiment [16], 6.01%; in experiment [17] it was 4.97%; in [18], 1.15%. The inhibition in [19] came out at 2.87%; in experiment [20], 5.21%.
In the case of `COc1cc2ncnc(Nc3ccc4c(cnn4Cc4ccccc4)c3)c2cc1OC`, the inhibition in [1] was 2.18%; in experiment [2] it was 2.13%; in experiment [3], 3.38%; in experiment [4], 1.5%; in [5] it was 2.59%; in experiment [6], 0.73%. Besides, the inhibition in experiment [7] was 4.56%; in experiment [8], -1.09%; in [9], 13.2%; in experiment [10], 1.22%; in experiment [11], 7.82%; in [12] it was 3.48%. The inhibition is 15% in experiment [13]; 1.9% in experiment [14]; 23.7% in [15]; 0.29% in [16]; 14.2% in experiment [17]; 1.57% in experiment [18]. For the same compound, the inhibition in experiment [19] is 1.51%; in experiment [20], 8.32%.
Take `CCn1c(-c2nonc2N)nc2ccc(F)cc21`: the inhibition in [1] is 2.84%; in [2], 4.03%; in experiment [3], 4.23%; in experiment [4], 3.74%; in experiment [5], 4.75%; in [6], 1.94%. Also, the inhibition in experiment [7] is 0.47%; in experiment [8], -3.66%; in [9], 11.6%; in experiment [10] it was 3.17%; in experiment [11], 4.08%; in experiment [12], 1.24%. Also, the inhibition in experiment [13] was 7.81%; in experiment [14], 1.48%; in experiment [15], -2.72%; in [16] it was 9.56%; in experiment [17], 13.5%; in experiment [18], 1.16%. The inhibition was 2.01% in experiment [19] and 4.2% in experiment [20].
For `[O-][S+]1CCN(Cc2ccc(-c3ccc4ncnc(Nc5ccc(OCc6ccccc6)c(Cl)c5)c4c3)o2)CC1`, the inhibition came out at 3.75% in experiment [1]; 1.6% in [2]; 2.14% in experiment [3]; 0.66% in experiment [4]; 0.36% in experiment [5]; 0.16% in [6]. Also, the inhibition in experiment [7] was 2.65%; in experiment [8] it was -1.17%; in [9], 8.12%; in experiment [10], 1.75%; in experiment [11], 2.75%; in experiment [12], 3.28%. The inhibition in [13] is 5.05%; in [14] it was -0.09%; in experiment [15] it was 1.6%; in experiment [16] it was 3.93%; in experiment [17], 12.3%; in [18], -0.35%. Also, the inhibition in experiment [19] was determined as 1.53%; in experiment [20], 0.26%.
Consider `NC(=O)c1cccc(Nc2nccc(Nc3cccc(F)c3)n2)c1`, for which the inhibition in experiment [1] was 2.65%; in experiment [2] it was 1.46%; in experiment [3], 14.8%; in [4] it was -1.62%; in experiment [5], 5.94%; in experiment [6], 6.53%. Besides, the inhibition in experiment [7] turned out to be 29%; in [8], 3.52%; in [9], 6.29%; in experiment [10], 14.9%; in [11] it was 65.5%; in experiment [12], 12.6%. In addition, the inhibition was 49.3% in experiment [13]; 25.6% in experiment [14]; 85.2% in [15]; -0.14% in experiment [16]; 12.3% in experiment [17]; 0.98% in experiment [18]. Moreover, the inhibition in experiment [19] stood at 14.1%; in experiment [20], 8.77%.

For the origin of these results see ChEMBL document CHEMBL1961873, “Compounds: GSK PKIS; Assays: Nanosyn kinase panel” (2012).
